7 compounds from paper PMC5540273 (PLoS ONE, 2017) can be followed below.

For experiment [1], the system named is JAK3(JH1domain-catalytic).
The subject of experiment [2] is LATS1.
Experiment [3] relates to LATS2.
Experiment [4] has as its system LIMK2.
Experiment [5] relates to T1, LOK.
T1 construct: gene STK10

Experiment [6] deals with LRRK2.
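Note: kd values determined as follow-up on hits from a single-replicate KINOMEscan panel screen.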

Turning to `COc1cccc(C2=C(Nc3cc(Cl)c(O)c(Cl)c3)C(=O)NC2=O)c1` [SB-390767], the Kd in experiment [1] came to 0.12 µM. `Cc1c(Cn2c(C)c(C)n3c(=O)cc(N4CCOCC4)nc23)cccc1C(F)(F)F` [GSK2328680]: the equilibrium dissociation constant (Kd) in experiment [2] is over 10 µM. In experiment [3], `COc1ccc(Nc2nccc(N3CCC(NC(=O)C(C)c4ccc(Cl)cc4)CC3)n2)cc1` (stereo not shown) [GSK1379812] came in with a Kd of over 10 µM. In the case of `CCn1c(-c2c(N)noc2C)nc2cnccc21` [SB-737856], the Kd in experiment [4] was over 10 µM.

As for `CC(=O)c1c(C)c2cnc(Nc3ccc(N4CCNCC4)cn3)nc2n(C2CCCC2)c1=O`, in experiment [4], the Kd was over 10 µM. Turning to `CS(=O)(=O)Cc1ccc(Nc2nccc(-c3c(-c4cccc(NC(=O)C5CCCCC5)c4)nn4ncccc34)n2)cc1` [GSK350559], the Kd in experiment [5] amounted to 0.36 µM. As for `Cc1ccc(NC(=O)c2ccc(Cl)cc2)cc1-c1ccc(C(=O)Nc2ccncc2)cc1` [GSK1398467], the Kd in experiment [6] was over 10 µM.

One may read the Kd as the equilibrium constant for the complex coming apart. Low readings indicate tighter binding, high ones weaker binding.
